Results taken from the supplement of paper PMC12669032.
Values without a mark were called inactive.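 The calls were made as follows: active = AUC reduced over 20% with Padj below 0.05 in at least 2 of 3 replicates; inactive = otherwise.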

Key:
Assay in all cases: growth AUC relative to DMSO control (median of replicates) (fraction); higher = more growth (less inhibition), active = hit call of the paper
Conditions in all cases: 20 µM; 24 h
[1] = system: Akkermansia muciniphila
Outline: (§1)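 Hourly OD600 readings over 24 h tracked anaerobic gut bacterial monocultures grown at 37 °C in mGAM from OD600 0.05 with 20 µM compound (1% DMSO). After the minimum OD was set to 0, area under the growth curve was normalised to the plate median of solvent-only wells, or to row and column medians on the industrial chemical plate. Values are medians of three biological replicates grown on separate days.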

[2] = system: Bacteroides caccae
Outline: as §1

[3] = system: Bacteroides clarus
Outline: as §1

[4] = system: Bacteroides dorei
Outline: as §1

[5] = system: Bacteroides stercoris
Outline: as §1

[6] = system: Bacteroides thetaiotaomicron
Outline: as §1

[7] = system: Bacteroides uniformis
Outline: as §1

[8] = system: Bifidobacterium longum subsp. longum
Outline: as §1

[9] = system: Clostridium difficile
Outline: as §1

[10] = system: Collinsella aerofaciens
Outline: as §1

[11] = system: Coprococcus comes
Outline: as §1

[12] = system: Escherichia coli ED1a
Outline: as §1

[13] = system: Escherichia coli IAI1
Outline: as §1

[14] = system: Eubacterium rectale
Outline: as §1

[15] = system: Fusobacterium nucleatum subsp. animalis
Outline: as §1

[16] = system: Lactobacillus gasseri
Outline: as §1

[17] = system: Lactobacillus paracasei
Outline: as §1

[18] = system: Odoribacter splanchnicus
Outline: as §1

[19] = system: Parabacteroides distasonis
Outline: as §1

[20] = system: Parabacteroides merdae
Outline: as §1

SMILES | growth AUC [1] | growth AUC [2] | growth AUC [3] | growth AUC [4] | growth AUC [5] | growth AUC [6] | growth AUC [7] | growth AUC [8] | growth AUC [9] | growth AUC [10] | growth AUC [11] | growth AUC [12] | growth AUC [13] | growth AUC [14] | growth AUC [15] | growth AUC [16] | growth AUC [17] | growth AUC [18] | growth AUC [19] | growth AUC [20]
C=CCC1=C(C)C(OC(=O)C2C(C=C(C)C)C2(C)C)CC1=O (stereo not given) | 1.05 | 0.994 | 1 | 0.97 | 0.832 | 0.968 | 0.98 | 0.963 | 1 | 0.957 | 0.986 | 1.01 | 1 | 0.927 | 0.946 | 0.868 | 0.949 | 0.996 | 0.846 | 0.96
CCNc1nc(Cl)nc(NC(C)(C)C)n1 | 1.01 | 0.987 | 0.977 | 0.978 | 0.996 | 0.967 | 1 | 1.01 | 0.977 | 0.971 | 0.995 | 0.977 | 1.01 | 1.07 | 0.975 | 0.947 | 1.03 | 1.01 | 0.992 | 0.979
COCC(=O)N(c1c(C)cccc1C)N1CCOC1=O | 0.966 | 0.969 | 0.945 | 1 | 0.978 | 0.99 | 1 | 0.963 | 0.983 | 0.997 | 0.939 | 0.975 | 1.02 | 0.964 | 0.882 | 0.914 | 0.953 | 0.984 | 1.03 | 1.01
COP(=O)(OC)O/C(=C/Br)c1ccc(Cl)cc1Cl | 1.06 | 1 | 0.978 | 0.979 | 1.02 | 0.96 | 0.961 | 1.03 | 0.983 | 1 | 1.01 | 0.981 | 1 | 1 | 1.07 | 0.885 | 1.01 | 1.03 | 0.883 | 0.963
[Cl][Sn]([c]1ccccc1)([c]1ccccc1)[c]1ccccc1 | 0.915 | 0.0272 (active) | 0.272 (active) | 0.0162 (active) | 0.0164 (active) | 0.00729 (active) | 0.0126 (active) | 0.303 (active) | 0.849 | 0.152 (active) | 0.0492 (active) | 0.981 | 0.964 | 0.0221 (active) | 0.897 | 0.383 | 0.83 | 0.0358 (active) | 0.048 (active) | 0.0101 (active)
CCSCc1ccccc1OC(=O)NC | 0.874 | 1.01 | 0.972 | 0.995 | 0.992 | 0.967 | 0.973 | 0.967 | 0.972 | 1 | 0.959 | 0.971 | 0.98 | 0.933 | 0.973 | 1.13 | 1.01 | 1.03 | 1.06 | 1.01
COC(=O)c1ccccc1S(=O)(=O)NC(=O)N(C)c1nc(C)nc(OC)n1 | 0.981 | 0.984 | 0.979 | 0.984 | 1.05 | 0.99 | 1 | 1.01 | 0.984 | 1.03 | 1.01 | 0.982 | 0.978 | 0.968 | 1 | 1.06 | 0.992 | 1.01 | 0.98 | 1
O=[N+]([O-])c1c(Cl)c(Cl)cc(Cl)c1Cl | 1.02 | 0.973 | 1.01 | 1.01 | 1.19 | 1.04 | 0.992 | 0.98 | 1.02 | 1.05 | 1.01 | 0.99 | 1.02 | 0.954 | 0.983 | 1.14 | 0.927 | 1.02 | 0.986 | 1.01
O=S(=O)(c1ccc(O)cc1)c1ccc(O)cc1 | 0.921 | 0.97 | 1 | 1.01 | 0.977 | 0.996 | 0.987 | 0.949 | 0.997 | 0.976 | 0.974 | 1.05 | 1.02 | 0.972 | 0.977 | 0.963 | 0.953 | 0.914 | 0.878 | 0.974
O=[N+]([O-])c1ccc(Oc2ccc(C(F)(F)F)cc2[N+](=O)[O-])cc1 | 0.834 | 0.929 | 0.878 | 0.88 | 1.05 | 0.92 | 0.917 | 0.936 | 1.02 | 0.93 | 0.856 | 0.964 | 0.959 | 0.88 | 0.969 | 0.977 | 0.766 | 0.982 | 0.957 | 0.953
CCNC(=O)NC(=O)/C(C#N)=N/OC | 0.998 | 1 | 1 | 0.983 | 1.08 | 1 | 0.956 | 0.901 | 0.965 | 1.07 | 1.05 | 1.04 | 1.02 | 0.919 | 1.2 | 1.06 | 0.94 | 1.02 | 1.04 | 1.01
COC(=O)NS(=O)(=O)c1ccc(N)cc1 | 1 | 0.901 | 0.995 | 0.916 | 0.959 | 0.948 | 0.867 | 1.03 | 0.913 | 0.876 | 1.01 | 0.972 | 0.975 | 1.28 | 0.939 | 0.848 | 0.903 | 1.1 | 1.08 | 0.774 (active)
COc1ccc(/C(=C/C(=O)N2CCOCC2)c2ccc(F)cc2)cc1OC | 0.998 | 1.05 | 0.959 | 0.953 | 0.921 | 0.997 | 0.984 | 0.958 | 1 | 0.952 | 1.02 | 0.974 | 1.01 | 0.966 | 0.955 | 0.971 | 0.976 | 1.06 | 1.01 | 1.02
CCS(=O)(=O)Oc1ccc2c(c1)C(C)(C)CO2 | 0.972 | 1 | 0.967 | 1.01 | 1.01 | 0.99 | 1.01 | 1.04 | 1.03 | 1.01 | 1.08 | 1.02 | 1.02 | 0.83 | 0.966 | 1.06 | 1 | 1.07 | 1.03 | 0.963
CON(C)C(=O)Nc1ccc(Cl)cc1 | 0.997 | 1.02 | 0.983 | 1.03 | 0.97 | 1.03 | 0.999 | 1.12 | 1 | 1.02 | 1.02 | 1.01 | 1 | 0.999 | 0.96 | 1.04 | 0.97 | 0.998 | 1.02 | 1.02
CC[C@H](C)[C@H]1O[C@]2(C=C[C@@H]1C)C[C@@H]1C[C@@H](C/C=C(\C)[C@@H](O[C@H]3C[C@H](OC)[C@@H](O[C@H]4C[C@H](OC)[C@@H](NC)[C@H](C)O4)[C@H](C)O3)[C@@H](C)/C=C/C=C3\CO[C@@H]4[C@H](O)C(C)=C[C@@H](C(=O)O1)[C@]34O)O2.O=C(O)c1ccccc1 | 1.08 | 0.0357 (active) | 0.264 (active) | 0.0271 (active) | 0.00403 (active) | 0.812 | 0.322 (active) | 0.167 (active) | 0.781 | 0.553 (active) | 0.156 (active) | 0.974 | 0.95 | 0.865 | 0.758 | 0.714 (active) | 0.597 | 1.06 | 0.0402 (active) | 0.345 (active)
